Assay outcomes deposited in PubChem BioAssay by Broad Institute.
An excerpt weighted towards active compounds, which were near 6.8% of everything screened.
T cruzi growth-1: blocks T. cruzi growth in NIH3T3 culture | inhibition, % at 8.34 µM | 5.9% of 77,000 active | T. cruzi beta-gal in NIH3T3, GalScreen luminescence, 90 h;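 active = mean inhibition above about 93%, with at least 55% of replicates each passing it, limit read from the data, passing the limit was not always enough; inconclusive = only one of those two conditions holds; inactive = neither condition holds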
Pf Dd2 inh: P. falciparum Dd2 growth inhibition. SYBR Green, 72 h; active compounds read low. activity change, % at 10 µM. 2.3% of 94,000 active; in the data active = activity change below about -80%; inconclusive = no clear call, values can overlap the other calls
C diff HTS: C. difficile growth inhibition; AID 1259249; growth activity, negative = inhibition, % at 16 µg/mL (by protocol); 0.25% of 86,000 active; Clostridium difficile clinical isolate growth, OD600, 24 h; active compounds read low;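 active = mean growth activity at or below -80% and every replicate also at or below -80%; inconclusive = mean at or below -80% but some replicate above -80%; inactive = mean growth activity above -80%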;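 note: 0% = DMSO wells and -100% = levofloxacin 16 µg/mL wells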
T cruzi growth-2: blocks T. cruzi growth in NIH3T3 host cells; T. cruzi beta-gal in NIH3T3, GalScreen luminescence, 90 h; AID 651739; shares compounds with T cruzi growth-1; inhibition, % at 8.35 µM; 72% of 5,600 active;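 active = mean replicate inhibition above about 95% and at least 55% of replicates individually reaching it, limit read from the data; inconclusive = only one of the two criteria is met; inactive = neither criterion is met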
T cruzi growth-3: inhibitors of T. cruzi proliferation; AID 651740; T. cruzi beta-gal in NIH3T3, GalScreen luminescence, 90 h; shares compounds with T cruzi growth-1; inhibition, % at 2.09 µM; 21% of 5,600 active;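 active = mean inhibition above about 95%, with at least 55% of replicates also reaching it, limit read from the data; inconclusive = meets just one of the two conditions; inactive = meets neither condition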;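 note: plate controls were neutral control median for no effect and positive control median for full effect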
3T3 cytotox: kills mouse NIH/3T3 fibroblasts. cytotoxicity (signal decrease), % at 8.35 µM. shares compounds with T cruzi growth-1. NIH/3T3 viability, CellTiter-Glo ATP luminescence, 90 h. 14% of 5,600 active;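 active = mean signal decrease across replicates above about 35% based on untreated-well scatter, with enough replicates individually passing, limit read from the data; inconclusive = no rule stated though some were filed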;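 note: 0% = median of neutral control wells and 100% = median of positive control wells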
NIH3T3 tox 2: kills mouse NIH/3T3 fibroblasts; inhibition, % at 24.9 µM; shares compounds with T cruzi growth-1; NIH/3T3 viability, CellTiter-Glo ATP luminescence, 90 h; 56% of 5,600 active;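 active = mean loss of cell viability signal at or above a set limit, and enough replicates individually reaching it; inconclusive = meets only the mean limit or only the replicate share; inactive = meets neither condition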;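 note: 0% = median of neutral control wells and 100% = median of positive control wells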
An asterisk follows results filed as active; ? = inconclusive; / = no result given.

SMILES	T cruzi growth-1	Pf Dd2 inh	C diff HTS	T cruzi growth-2	T cruzi growth-3	3T3 cytotox	NIH3T3 tox 2
CCCNC(=O)N(C)C[C@@H]1Oc2ncc(Br)cc2C(=O)N([C@H](C)CO)C[C@H]1C	/	42	4	/	/	/	/
COC(=O)[C@H]1[C@H](CO)[C@H]2Cn3c(ccc(-c4cccc(C(=O)N(C)C)c4)c3=O)[C@H]2N1CC1CC1	44	/	2	/	/	/	/
O=C(Cc1ccccc1)N1CC[C@@H]2[C@H](CO)Nc3ccc(C#Cc4cccc(F)c4)cc3[C@@H]21	32	8	59	/	/	/	/
COc1ccccc1CN1[C@@H]2CNC[C@H]1C2c1ccc(-c2cccnc2)cc1 (stereo partly specified)	/	21	17	/	/	/	/
O=C(C[C@@H]1C=C[C@H](NC(=O)Nc2ccc(C(F)(F)F)cc2)[C@H](CO)O1)NCCN1CCCC1	63	1	7	/	/	/	/
C[C@@H]1CN([C@H](C)CO)S(=O)(=O)c2ccc(-c3ccccc3F)cc2O[C@@H]1CN(C)Cc1ccncc1	110*	3	-17	101*	77	35*	77*
CCCNC(=O)C[C@@H]1CC[C@H]2[C@@H](COc3ccc(NC(=O)Cc4cccs4)cc3C(=O)N2C)O1	-8	-66	18	/	/	/	/
C[C@H]1CN([C@@H](C)CO)C(=O)c2cc(-c3cccc(C#N)c3)cnc2O[C@H]1CN(C)Cc1ccc(F)cc1	-8	33	1	/	/	/	/
CO[C@@H]1CN(C)C(=O)c2ccc(NC(=O)C3CC3)cc2OC[C@@H](C)N(CC2CCOCC2)C[C@@H]1C	28	-53	3	/	/	/	/
COc1ccc2c3c([nH]c2c1)[C@H](CO)N(S(C)(=O)=O)CC31CN(C(=O)c2cccnc2)C1	/	9	-2	/	/	/	/
OC[C@H]1[C@H](c2ccc(/C=C/c3ccccc3)cc2)[C@@H]2CN(Cc3ccncc3)CCCCN12	?	-62	10	110*	51	?	104*
CCN1[C@@H]2c3ccc(C4=CCCC4)c(=O)n3C[C@@H]2[C@@H](CO)[C@@H]1C(=O)NCc1cccc(OC)c1	5	/	-13	/	/	/	/
O=C/C=C/c1ccc(-c2ccccc2)cc1	/	/	7	/	/	/	/
O=C(C1CCCC1)N1CC2(C1)[C@@H](c1ccccc1)[C@H](CO)N2Cc1ccc(Cl)cc1	/	-85*	9	/	/	/	/
CO[C@@H]1CN(C)C(=O)c2ccc(NS(=O)(=O)c3cccc(C)c3)cc2OC[C@@H](C)N(Cc2cc(F)ccc2F)C[C@H]1C	98*	-45	-3	106*	48	-15	2
CC(C)NC(=O)NCC[C@@H]1CC[C@H](NC(=O)Nc2ccccc2)[C@H](CO)O1	42	-6	/	/	/	/	/
Cc1noc(C)c1S(=O)(=O)N(C)C[C@H]1OCCCC[C@@H](C)Oc2ccc(NC(=O)Nc3cccc4ccccc34)cc2C(=O)N([C@H](C)CO)C[C@@H]1C	77	-17	-14	/	/	/	/
CCCN(C)C[C@H]1OCCCC[C@H](C)Oc2ccc(NS(=O)(=O)c3cccs3)cc2C(=O)N([C@H](C)CO)C[C@H]1C	26	?	5	/	/	/	/
COCC(=O)Nc1ccc2c(c1)OC[C@H](C)N(Cc1ccccc1F)C[C@H](C)[C@H](OC)CN(C)C2=O	/	-42	-5	/	/	/	/
C[C@H](CO)N1C[C@H](C)[C@H](CN(C)Cc2ccccn2)Oc2cc(-c3ccncc3)ccc2S1(=O)=O	106*	-14	1	89	84	10	28
C[C@@H]1CN([C@H](C)CO)C(=O)Cc2cc(NC(=O)Nc3cccc4ccccc34)ccc2O[C@H]1CN(C)Cc1ccccc1	49	-6	1	/	/	/	/
C[C@@H]1CN([C@H](C)CO)C(=O)c2cc(/C=C/c3ccccc3)cnc2O[C@H]1CN(C)Cc1ccccc1F	87*	-49	20	103*	?	10	103*
COc1ccc2c3c([nH]c2c1)[C@H](CO)N(C(=O)Nc1ccc(F)cc1)CC31CCN(S(=O)(=O)c2cn(C)cn2)CC1	/	-43	9	/	/	/	/
Cc1noc(C)c1S(=O)(=O)N(C)C[C@H]1OCCCC[C@@H](C)Oc2ccc(NC(=O)NC3CCCCC3)cc2C(=O)N([C@H](C)CO)C[C@@H]1C	45	-39	4	/	/	/	/
N#Cc1cccc(-c2ccc([C@@H]3[C@@H](CO)N4CCCCN(C(=O)Nc5ccc(F)cc5)C[C@@H]34)cc2)c1	109*	4	39	106*	75	47*	98*
SMILES	T cruzi growth-1	Pf Dd2 inh	C diff HTS	T cruzi growth-2	T cruzi growth-3	3T3 cytotox	NIH3T3 tox 2
C[C@@H]1CCCCO[C@H](CN(C)Cc2ccc(Cl)c(Cl)c2)[C@H](C)CN([C@@H](C)CO)C(=O)c2cc(NC(=O)Nc3ccc(F)cc3)ccc2O1	106*	-85*	/	99*	110*	8	?
COCC(=O)Nc1ccc2c(c1)C(=O)N(C)[C@@H]1CC[C@H](CC(=O)OC)O[C@@H]1CO2	70	-58	1	/	/	/	/
CC(C)C#Cc1ccc([C@@H]2[C@@H](CO)N(C(=O)c3ccccn3)[C@H]2C#N)cc1	92	-26	-1	/	/	/	/
CO[C@H]1CN(C)C(=O)c2ccc(NC(=O)Nc3ccc(Cl)cc3)cc2OC[C@H](C)NC[C@H]1C	-100	/	/	/	/	/	/
C[C@H](CO)N1C[C@H](C)[C@@H](CN(C)Cc2ccc3c(c2)OCO3)Oc2ccc(NC(=O)C3CCCCC3)cc2CC1=O	100*	-51	-6	103*	70	5	28*
COc1ccc(C#Cc2cnc3c(c2)C(=O)N([C@@H](C)CO)C[C@@H](C)[C@@H](CN(C)C(=O)Nc2cccc(OC)c2)O3)cc1	?	-43	16	109*	73	5	14
CCCNC(=O)Nc1ccc2c(c1)C(=O)N(C)C[C@@H](OC)[C@H](C)CN(CC1CCCC1)[C@H](C)CO2	-60	/	/	/	/	/	/
C[C@H](CO)N1C[C@H](C)[C@@H](CN(C)C(=O)CC2CC2)Oc2cc(-c3ccncc3)ccc2S1(=O)=O	89	-15	1	/	/	/	/
O=C(C1CCC1)N1CCCCN2[C@H](CO)[C@@H](c3ccc(C#CC4CCCC4)cc3)[C@H]2C1	?	-52	12	87	39	12	104*
C[C@H]1CCCCO[C@H](CN(C)C(=O)Nc2ccc(C(F)(F)F)cc2)[C@@H](C)CN([C@@H](C)CO)C(=O)c2cc(N(C)C)ccc2O1	99*	-8	5	100*	48	-28	-6
C[C@@H]1CCCCO[C@@H](CN(C)C(=O)NC2CCCCC2)[C@@H](C)CN([C@H](C)CO)C(=O)c2cc(NC(=O)Nc3ccc(C(F)(F)F)cc3)ccc2O1	84	52	4	/	/	/	/
O=C(Nc1ccc(-c2ccccc2)cc1)[C@H]1[C@H](CO)[C@H]2Cn3c(cccc3=O)[C@H]2N1CC1CCOCC1	63	-19	-9	/	/	/	/
COCC#Cc1ccc([C@@H]2[C@@H](CO)N3CCCCN(C(=O)NC4CCCC4)C[C@@H]23)cc1	73	-24	22	/	/	/	/
COc1ccc(NC(=O)Nc2ccc3c(c2)C(=O)N([C@@H](C)CO)C[C@@H](C)[C@@H](CN(C)C(=O)Cc2ccccc2)OCCCC[C@H](C)O3)cc1	21	-38	5	/	/	/	/
